In PubChem BioAssay (NCI):
This is part of a sample that, as a whole, favours compounds with a hit. Of some 83,000 tested, about 20% had one in any assay.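 Testing used 96-well plates and a 48-hour single-concentration exposure. Example: -40 means 40% of the starting cells died.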 Activity calls are given as the source filed them. Rule for the calls: active = growth percent below 10; inactive = the rest.

Legend:
Test in all cases: NCI-60 one-dose screen, 48 h (100 = growth as untreated, 0 = no growth, -100 = all killed)
Settings in all cases: 10 µM
COLO 205 colon = test system: COLO 205 colon
MDA-MB-231 breast = test system: MDA-MB-231 breast
RXF 393 renal = test system: RXF 393 renal
CCRF-CEM leukemia = test system: CCRF-CEM leukemia
OVCAR-4 ovarian = test system: OVCAR-4 ovarian
HS 578T breast = test system: HS 578T breast
NCI/ADR-RES ovarian = test system: NCI/ADR-RES ovarian
T-47D breast = test system: T-47D breast
BT-549 breast = test system: BT-549 breast
MDA-MB-435 melanoma = test system: MDA-MB-435 melanoma
SW-620 colon = test system: SW-620 colon
MCF7 breast = test system: MCF7 breast
HCT-116 colon = test system: HCT-116 colon
HCC-2998 colon = test system: HCC-2998 colon
LOX IMVI melanoma = test system: LOX IMVI melanoma
SK-MEL-5 melanoma = test system: SK-MEL-5 melanoma
KM12 colon = test system: KM12 colon

Measured: growth

Cc1cc(N=C2NC(=O)S/C2=C\c2ccc(F)cc2)n[nH]1
inactive: COLO 205 colon 19.2% | OVCAR-4 ovarian 22.7% | HS 578T breast 10% | T-47D breast 18.1% | SW-620 colon 20.7% | HCC-2998 colon 22.4%
active: MDA-MB-231 breast 9.79% | RXF 393 renal -37.4% | CCRF-CEM leukemia 9.4% | NCI/ADR-RES ovarian 9.56% | BT-549 breast 3.56% | MDA-MB-435 melanoma -11.3% | MCF7 breast 7.74% | HCT-116 colon -51.5%

O=C(CSc1nc2ccccc2c(=O)n1-c1ccc(Cl)cc1)Nc1ccc(-c2nc3ccccc3[nH]2)cc1
active: MDA-MB-231 breast -14.8% | RXF 393 renal -35.1% | LOX IMVI melanoma -88.2% | OVCAR-4 ovarian -75.6% | HS 578T breast -27.4% | NCI/ADR-RES ovarian -3.44% | T-47D breast -68.5% | MDA-MB-435 melanoma -16% | SW-620 colon 7.92% | MCF7 breast -68.3% | HCT-116 colon -84.3% | HCC-2998 colon 4.31%
inactive: BT-549 breast 35.6%

O=C(CSc1nc2ccccc2c(=O)n1-c1ccc(Cl)cc1)Nc1ccc(-c2nc3ccc([N+](=O)[O-])cc3[nH]2)cc1
inactive: COLO 205 colon 11% | MDA-MB-231 breast 42.7% | HS 578T breast 11.8% | NCI/ADR-RES ovarian 61.3% | MDA-MB-435 melanoma 39.6% | SW-620 colon 64.2% | MCF7 breast 20.9% | HCT-116 colon 19.1% | HCC-2998 colon 12.1%
active: RXF 393 renal -5.28% | OVCAR-4 ovarian -12.1% | T-47D breast 6.69% | BT-549 breast -2.07%

COc1ccc(C2c3sc4ccc(C)cc4c3Oc3nc(N)nc(N)c32)cc1 (configuration not stated)
active: MDA-MB-435 melanoma 9.83%
inactive: COLO 205 colon 93.7% | MDA-MB-231 breast 89.3% | RXF 393 renal 64.8% | LOX IMVI melanoma 80.8% | OVCAR-4 ovarian 85.8% | HS 578T breast 78.8% | NCI/ADR-RES ovarian 85.1% | T-47D breast 61.3% | BT-549 breast 84.5% | SW-620 colon 84.8% | MCF7 breast 53.8% | HCC-2998 colon 94%

Cc1ccc(COc2ccc(NC(=O)Nc3ccc(Cl)c(C(F)(F)F)c3)cc2)cc1
inactive: MDA-MB-231 breast 90.2% | RXF 393 renal 75.5% | LOX IMVI melanoma 15.6% | CCRF-CEM leukemia 60.7% | OVCAR-4 ovarian 66.4% | HS 578T breast 86.7% | NCI/ADR-RES ovarian 84.7% | T-47D breast 33.7% | BT-549 breast 74.4% | MDA-MB-435 melanoma 86.1% | SW-620 colon 86.5% | MCF7 breast 41.6% | HCT-116 colon 69.7% | HCC-2998 colon 83.7%

Cc1ccc2sc3c(c2c1)Oc1nc[nH]c(=O)c1C3c1cccc(F)c1 (configuration not stated)
inactive: COLO 205 colon 105% | MDA-MB-231 breast 91.1% | RXF 393 renal 109% | LOX IMVI melanoma 107% | OVCAR-4 ovarian 91.7% | HS 578T breast 94.4% | NCI/ADR-RES ovarian 100% | T-47D breast 83.9% | BT-549 breast 95.5% | MDA-MB-435 melanoma 96.1% | SW-620 colon 102% | MCF7 breast 60.9% | HCC-2998 colon 118%

O=C(O)CCN1C(=O)/C(=C/C=C/c2ccc([N+](=O)[O-])o2)SC1=S
active: LOX IMVI melanoma -100%

CC(C)(C)c1cc(/C=C2\S/C(=N/c3ncn[nH]3)NC2=O)cc(C(C)(C)C)c1O
active: RXF 393 renal -17.5% | NCI/ADR-RES ovarian 5.61% | BT-549 breast -2.05% | MCF7 breast 8.22%
inactive: MDA-MB-231 breast 23.7% | CCRF-CEM leukemia 11% | OVCAR-4 ovarian 33.8% | HS 578T breast 11.8% | T-47D breast 10.3% | MDA-MB-435 melanoma 11.9% | SW-620 colon 15.1% | HCC-2998 colon 14.5%

COc1ccc(C(=O)COc2ccc(NC(=O)Nc3ccccc3)cc2)cc1
inactive: MDA-MB-231 breast 94.1% | RXF 393 renal 82.8% | SK-MEL-5 melanoma 94.3% | OVCAR-4 ovarian 87.2% | HS 578T breast 97.3% | NCI/ADR-RES ovarian 86.4% | T-47D breast 65.6% | BT-549 breast 76.2% | MDA-MB-435 melanoma 89.4% | SW-620 colon 101% | MCF7 breast 67.2% | HCT-116 colon 91% | HCC-2998 colon 105% | KM12 colon 91.6%

O=C(Nc1ccc(OCc2ccc(F)cc2)cc1)Nc1ccc(Cl)c(C(F)(F)F)c1
inactive: OVCAR-4 ovarian 19% | HS 578T breast 24% | SW-620 colon 22.3%
active: MDA-MB-231 breast 6.32% | RXF 393 renal -24.3% | SK-MEL-5 melanoma -81.4% | LOX IMVI melanoma -47.4% | NCI/ADR-RES ovarian 4.62% | T-47D breast 6.12% | BT-549 breast -15.9% | MDA-MB-435 melanoma -12.4% | MCF7 breast 3.2% | HCC-2998 colon 1.98%

O=C1NC2C=CC=CC2/C1=C1/SC(=S)N(C2CC(=O)N(c3ccc(Br)cc3)C2=O)C1=O (configuration not stated)
inactive: MDA-MB-231 breast 101% | RXF 393 renal 109% | SK-MEL-5 melanoma 100% | OVCAR-4 ovarian 93.1% | HS 578T breast 98.9% | NCI/ADR-RES ovarian 95.6% | T-47D breast 82.9% | BT-549 breast 101% | MDA-MB-435 melanoma 95.7% | SW-620 colon 93.4% | MCF7 breast 45.7% | HCC-2998 colon 99.3%
